The values that follow come from PubChem BioAssay (NCATS).

Inconclusive results are not listed. Activity calls are given as the source filed them. Calls follow the shape of the dose curve; as a rule, active = well fitted inhibition curve with a large enough effect; inconclusive = small, poorly fitted or top-dose-only effect; inactive = flat fitted curve, though single readings scatter.
% is scaled to controls: 0 for no effect and ±100 for the full control effect; potency is read from the fitted curve at half-maximal effect.
Also: nearly all actives have a fitted effect of over 65% in size.

Glutathione peroxidase 1 (Homo sapiens), sequence (P07203 whole entry, looked up): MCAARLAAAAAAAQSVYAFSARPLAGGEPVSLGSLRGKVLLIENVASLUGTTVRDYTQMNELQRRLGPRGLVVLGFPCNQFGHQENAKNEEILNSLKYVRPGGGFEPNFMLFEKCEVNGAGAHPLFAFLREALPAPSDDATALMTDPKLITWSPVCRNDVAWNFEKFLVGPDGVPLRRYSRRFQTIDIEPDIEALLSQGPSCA

The target in the first assay is Glutathione peroxidase 1 (Homo sapiens) (UniProt P07203). Description: Primary qHTS Assay for Inhibitors of Recombinant Selenoprotein Glutathione Peroxidase 1 (GPX1) (AID 1845191). Conditions: recombinant GPX1, GR-coupled NADPH fluorescence, 15 min; series mostly up to 48.8 µM; activity, negative = inhibition: at the top concentration. Summed up:
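NADPH consumption tracked by fluorescence at 340/450 nm between t=0 and t=15 min, room temperature. Final mix: 10 nM GPX1, 100 nM glutathione reductase, 1 mM GSH, 0.5 mM NADPH, 0.5 mM cumene hydroperoxide, 0.01% BSA; 30 min compound–enzyme preincubation.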
A general note: qHTS replaces the single test concentration by a dilution series.
As to `CNC(=O)c1ccc(Nc2ncc(C(F)(F)F)c(NCc3nccnc3N(C)S(C)(=O)=O)n2)cc1`, the Potency result is “inactive”.
For the molecule `CNc1nc(Nc2cnn([C@H]3CCN(C4COC4)C[C@@H]3F)c2Cl)ncc1C(F)(F)F`, the outcome was inactive.
`NCc1c[nH]c(=S)n1C1CCc2c(F)cc(F)cc2C1` (stereo not drawn): the Potency was 22.7 µM (active).
In the case of `C[C@@H]1C[C@H](O[C@@H]2O[C@H](CO[C@@H]3OC[C@](O)(CO)[C@H]3O)[C@@H](O)[C@H](O)[C@H]2O)CC(C)(C)[C@H]1/C=C/[C@@H](C)O`, the “outcome” value is “inactive [at 27.7 µM]”.
Consider `O=C(NC[C@H](O)CN1CCc2ccccc2C1)c1cc(NC2COC2)ncn1`, for which the Potency result was “inactive”.
With `CC1CCC2C(C(=O)O)=CC3CC(C)(C)CC132` (stereo not drawn), the outcome was inactive.
`NC(=O)c1cccc(-c2cc(O)cc(OC(=O)NC3CCCCC3)c2)c1`: the “outcome” value was “inactive [at 27.7 µM]”.
Take `CN(C)c1cccc(-c2c3c(=O)n(-c4ccccc4Cl)[nH]c3cc(=O)n2C)c1`: the “activity, negative = inhibition” value was -0.817% (inactive).

The target of the next assay is Phospholipid hydroperoxide glutathione peroxidase GPX4 (Homo sapiens) (UniProt P36969). Put plainly: Primary qHTS Assay for Inhibitors of Recombinant Selenoprotein Glutathione Peroxidase 4 (GPX4) (AID 1845192). The following applies: recombinant GPX4, GR-coupled NADPH fluorescence, 15 min; series mostly up to 50 µM; activity change, negative = inhibition: at the top concentration. In short, it runs like this: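 NADPH consumption followed by fluorescence at 340/450 nm, t=0 and after 15 min at room temperature. Reaction started with cumene hydroperoxide (0.5 mM final) after 30 min compound–GPX4 preincubation; final 200 nM GPX4, 100 nM GR, 1 mM GSH, 0.5 mM NADPH.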
Phospholipid hydroperoxide glutathione peroxidase GPX4 (Homo sapiens), sequence (P36969 whole entry, looked up): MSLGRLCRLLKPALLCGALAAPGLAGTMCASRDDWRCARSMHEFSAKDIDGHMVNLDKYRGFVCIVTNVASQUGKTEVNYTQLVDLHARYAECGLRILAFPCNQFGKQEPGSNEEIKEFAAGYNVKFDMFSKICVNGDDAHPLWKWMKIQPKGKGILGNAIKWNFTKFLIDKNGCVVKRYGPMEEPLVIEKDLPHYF
For the molecule `C=C1C(=O)OC2/C=C(\C)CC/C=C(\C(=O)O)CC/C=C(\C)CCC12` (stereo not drawn), the “activity change, negative = inhibition” value was 1.19% [at 27.8 µM] (inactive).
As for `C=C1CC2C3(C)C(O)CC(=O)C(C)(C)C3C(OC(C)=O)C(OC(C)=O)C2(C)C2C(=O)OC(C)(C(=O)OC)C(=O)C12C` (stereo not drawn), the “activity change, negative = inhibition” value was -2.4% [at 27.8 µM] (inactive).
Take `CCn1nnnc1NCc1ccc(C(C)C)cc1`: the “activity change, negative = inhibition” value is -8.78% (inactive).
As for `CC1=CC(=O)C2C(C)(C)CC(O)CC2(C)C1CO` (stereo not drawn), the outcome was inactive.
As for `CCCn1cnc2c(NCc3ccccc3)nc(N[C@H](CC)CO)nc21`, the “activity change, negative = inhibition” value was 0.656% (inactive).
`CC1(C)C(=O)C(C)(C)c2cc(C(=O)Nc3ccc(C(=O)O)cc3)ccc21`: the “activity change, negative = inhibition” value was 10.1% (inactive).
Regarding `C=C1[C@H]2[C@H](O[C@@H]3O[C@H](COC(=O)/C=C/c4cc(OC)c(O)c(OC)c4)[C@@H](O)[C@H](O)[C@H]3O)OC=C(C(=O)O)[C@H]2C[C@@H]1O`, the “activity change, negative = inhibition” value is -8.92% [at 15.3 µM] (inactive).
As for `COC1C=C([C@@H]2CC=C3[C@@]4(C)C(CC[C@]32C)[C@@]2(C)C=CC(=O)C(C)(C)C2C[C@H]4OC(C)=O)C(=O)O1` (stereo partly drawn), the “activity change, negative = inhibition” value is -10.8% [at 27.8 µM] (inactive).
On to `O=C1CSC2(CCN(CCCN3c4ccccc4Sc4ccc(Cl)cc43)CC2)N1`, for which the “activity change, negative = inhibition” value was -3.83% (inactive).
Regarding `O=C1CC(c2ccc([N+](=O)[O-])cc2)=NN1c1ccccc1`, the “activity change, negative = inhibition” value is 1.58% (inactive).
For `CC(=O)O[C@H](C[C@@H](C)[C@H]1C(=O)[C@H](O)[C@@]2(C)[C@@H]3CCC4C(C)(C)[C@@H](O[C@@H]5OC[C@H](O)[C@H](O)[C@H]5O)CC[C@@]45C[C@@]35CC[C@]12C)[C@@H]1OC1(C)C` (stereo partly drawn), the “activity change, negative = inhibition” value was -2.14% [at 15.3 µM] (inactive).
For `CN(C)C/C=C/C(=O)Nc1ccc(C(=O)Nc2cccc(Nc3ncc(Cl)c(-c4c[nH]c5ccccc45)n3)c2)cc1`, the Potency result was “inactive”.
Regarding `CCC[C@@H]1C[C@@H](C(=O)N[C@@H]([C@H]2O[C@H](SC)[C@H](O)[C@@H](O)[C@@H]2O)[C@@H](C)O)N(C)C1`, the “activity change, negative = inhibition” value was -3.2% (inactive).
For the molecule `CC1(C)CC[C@]2(C(=O)O)CC[C@]3(C)C(=CCC4[C@@]5(C)C[C@H](O)[C@H](O[C@@H]6OC[C@H](O)[C@H](O)[C@H]6O)[C@@](C)(CO)C5CC[C@]43C)[C@@H]2C1` (stereo partly drawn), the “activity change, negative = inhibition” value was -7.53% [at 15.3 µM] (inactive).
Regarding `COc1cc(/C=C/C(=O)OC[C@H]2O[C@H](O[C@]3(CO)O[C@H](CO)[C@@H](O)[C@@H]3O)[C@H](O)[C@@H](O)[C@@H]2O)cc(OC)c1O`, the “activity change, negative = inhibition” value was -15.1% [at 27.8 µM] (inactive).
Turning to `O=C(O)c1cc(=O)c2c3nc4ccccc4oc-3cc(=O)c2[nH]1`, the Potency is 7.94 µM (active).
`CCOc1c2c(c(OCC)c3ccccc13)C(=O)N(c1ccc(CC(=O)NS(=O)(=O)c3ccccc3)cc1)C2`: the “activity change, negative = inhibition” value was 16.7% (inactive).
For `OCC1OC(Oc2cc(O)c3c(c2)OC(c2ccc(O)cc2)C(O)C3)C(O)C1O` (stereo not drawn), the “activity change, negative = inhibition” value is 0.126% [at 27.8 µM] (inactive).
For the molecule `COc1ccc(C(OC2OC(CO)C(O)C(O)C2O)C(C)O)cc1` (stereo not drawn), the “activity change, negative = inhibition” value is 2.52% [at 27.8 µM] (inactive).
Turning to `COC1=CC(=O)C[C@@H](C)[C@]12Oc1cc(OC)cc(OC)c1C2=O`, the “activity change, negative = inhibition” value was 3.21% [at 27.8 µM] (inactive).
Turning to `C[C@@H]1C/C=C/C=C\C=C\C=C\[C@H](O[C@@H]2O[C@H](C)[C@@H](O)[C@H](N)[C@@H]2O)C[C@@H]2O[C@](O)(C[C@@H](O)C[C@H]3O[C@@H]3/C=C/C(=O)O1)C[C@H](O)[C@H]2C(=O)O`, the “activity change, negative = inhibition” value is 0.598% [at 15.3 µM] (inactive).
Regarding `CCOC(=O)[C@H](CCc1ccccc1)N[C@@H](C)C(=O)N1C2CCCCC2C[C@H]1C(=O)O` (stereo partly drawn), the “activity change, negative = inhibition” value was 1.4% (inactive).
As to `CC[C@@]1(O)C(=O)OCc2c1cc1n(c2=O)Cc2cc3c([N+](=O)[O-])cccc3nc2-1`, the Potency is 35.5 µM (active).
Turning to `CCC[C@@H]1C[C@@H](C(=O)N[C@H](C(C)Cl)[C@H]2O[C@H](SC)[C@H](O)[C@@H](O)[C@H]2O)N(C)C1` (stereo partly drawn), the “activity change, negative = inhibition” value is 3.68% (inactive).
On the same count and under the same terms, as for `CC1CCC2C(C)(C)C(O)CCC2(C)C12Cc1c(O)cc3c(c1O2)CN=C3N` (stereo not drawn), the figure is -8.84% [at 27.8 µM] (inactive); as for `CC(NCc1ccc(OCc2cccc(F)c2)cc1)C(N)=O` (stereo not drawn), 14.9% (inactive).
As to `Cc1ccc2c(c1)C=Cc1cc(C)ccc1C2c1cn(Cc2ccc(C(=O)Nc3nn[nH]n3)o2)c(=O)[nH]c1=S`, the “activity change, negative = inhibition” value is -31.5% (inactive).
For the molecule `C[C@]12CCC(=O)C=C1CC[C@@H]1[C@@H]2[C@@H](O)C[C@@]2(C)[C@H]1CC[C@]2(O)C(=O)COP(=O)(O)O`, the Potency was 6.31 µM (active).
On to `CC(C)=CCc1ccc(Oc2c(O)cc(C)cc2CO)c(C(=O)O)c1O`, for which the “activity change, negative = inhibition” value was -11.3% [at 27.8 µM] (inactive).
For `CCOc1ccc2c(c1)C(C)=CC(C)(C)N2`, the Potency is 31.6 µM (active).
